# Compound activity as filed in PubChem.
# PostGolgi yeast – growth inhibition of a yeast mutant, post-Golgi transport screen | 98,000 tested, 0.9% active | inhibition, % at 10 µM | post-Golgi transport phenotypic cell assay;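 further: yeast cells grown in 1536-well plates; yeast grown about 18 h at 30C before absorbance read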
# DAT uptake mod – changed human dopamine transporter uptake under cocaine IC80; B-score at 10 µM; 110,000 tested, 1.3% active; LLC-PK1 hDAT cells, [14C]-dopamine uptake with cocaine IC80; actives deviate in either direction;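 active means Z score or B-score, a plate-position-corrected score, falls beyond the plate's 99.7% confidence bounds, in either direction; inactive means both scores lie inside the 99.7% bounds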;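 further: scored against the spread of the other compound wells on the same plate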
# PostGolgi ctrl – inhibits growth of the yeast control strain; 98,000 tested, 5% active; efflux-deficient yeast background strain, growth absorbance A615, 16 h; inhibition, % at 10 µM
# Cav32 inh – blocks human Cav3.2 T-type calcium channel. O95180. 100,000 tested, 4% active. AID 449739. Cav3.2-expressing cells, Fluo-4 calcium fluorescence FDSS; hits give low values. B-score at 10 µM;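 active means single-dose well whose peak fluorescence ratio is a statistical outlier from its plate by either plate-standardised score or position-corrected B-score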
# PLAP activator – activators of human placental alkaline phosphatase. activation fold at 20 µM. AID 696. 96,000 tested, 1.2% active. purified PLAP enzyme, luminescent substrate read-out; hits give high values; in the data active means activation fold above about 2
# Target sequence (P05187 whole entry, looked up): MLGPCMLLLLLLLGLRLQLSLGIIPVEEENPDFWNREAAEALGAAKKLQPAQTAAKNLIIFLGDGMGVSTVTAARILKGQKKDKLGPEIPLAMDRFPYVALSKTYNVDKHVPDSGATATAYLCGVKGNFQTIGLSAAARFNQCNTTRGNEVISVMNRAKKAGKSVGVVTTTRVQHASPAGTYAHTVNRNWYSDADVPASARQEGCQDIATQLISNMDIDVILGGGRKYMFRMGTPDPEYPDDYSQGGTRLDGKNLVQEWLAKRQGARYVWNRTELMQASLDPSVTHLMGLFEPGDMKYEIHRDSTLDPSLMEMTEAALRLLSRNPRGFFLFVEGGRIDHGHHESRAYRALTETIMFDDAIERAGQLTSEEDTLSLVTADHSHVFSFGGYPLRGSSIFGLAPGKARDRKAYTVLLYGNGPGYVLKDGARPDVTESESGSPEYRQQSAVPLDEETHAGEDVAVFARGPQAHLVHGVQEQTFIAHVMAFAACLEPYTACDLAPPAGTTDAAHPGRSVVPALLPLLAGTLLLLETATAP
# * = called active by the depositor; nt = no result shown. An excerpt weighted towards active compounds, which were near 9.6% of everything screened. Unless noted, no stated cut-off is given here; in the data, active means inhibition above about 30%; inactive means the rest.
SMILES,PostGolgi yeast,DAT uptake mod,PostGolgi ctrl,Cav32 inh,PLAP activator
COc1cc(/C=N/N2C(=O)CSC2=S)ccc1O,-6.5,0.0701,2.4,0.178,2.2*
Cc1cc(S(=O)(=O)Nc2ccc(N(C)C)cc2)c(C)s1,20.2,0.0643,48.5*,-0.607,0.9
COC(=O)[C@@H]1C[C@@]2(Br)c3ccccc3N(S(=O)(=O)c3ccccc3)[C@H]2N1C(=O)OC,nt,1.03,nt,1.69,nt
CCN(CC)C(C(=O)Nc1ccc(C(C)C)cc1)c1ccc2c(c1)OCO2 (stereo not given),-8.2,-0.0217,23.9,-4.86*,1.3
Cc1cc(NC(=O)Cn2nnc3sc4c(c3c2=O)CCC(C(C)(C)C)C4)no1 (stereo not given),3.1,0.444,31.1*,-7.33*,1.2
CCCOc1ccc(C2c3c(oc4ccccc4c3=O)C(=O)N2CCCN2CCOCC2)cc1 (stereo not given),10.3,0.878,7.9,-0.847,1.6
CSc1ccccc1NS(=O)(=O)c1ccccc1,-2.8,0.691,7.4,0.359,1.1
COc1cccc(NC(=O)c2ccn(C)n2)c1,nt,-1.43,nt,0.384,nt
CCn1c(SCC(=O)N2CCCc3ccccc32)nnc1-c1c[nH]c2ccccc12,-0.5,0.986,-6.0,-3.34,0.9
CS(=O)(=O)N(CC(O)CON=C1c2ccccc2-c2ccccc21)c1ccc(F)cc1 (stereo not given),0.5,-1.1,1.2,0.879,1
CCc1ccccc1NC(=O)c1cc2sccc2n1C,3.8,0.196,9.1,-2.43*,0.9
CCCc1cc2c(=O)c(-c3ccc4c(c3)OCCO4)c(C)oc2cc1OS(C)(=O)=O,0.8,2.76*,6.3,0.223,1.4
COc1ccc(CC(=O)Nc2ccc(S(=O)(=O)Nc3nc(C)cc(C)n3)cc2)cc1,1.1,1.46,1.5,0.162,1.4
COC(=O)C1=CN(C)C=C(C(=O)OC)C1c1ccc(O)c(OC)c1,17.6,0.315,4.1,0.0475,1.2
N#CCSc1nc2ccccc2c(=O)n1CCC(=O)NC1CCCCC1,-6.2,-0.0501,34.7*,0.94,1
COc1ccc(NS(=O)(=O)c2ccc(SC)cc2)c(OC)c1,3.4,-0.467,13.4,-1.24,0.9
CCOC(=O)c1ccccc1NS(=O)(=O)c1ccc(C)cc1,-10.5,0.407,19.8,-3.28,1
Cc1ccc(C(=O)COc2ccccc2C(=O)Nc2ccccc2)cc1,-0.5,0.307,10.4,-0.968,0.8
Cc1nnc(NC(=O)CSc2nnc(Cc3ccccc3)n2-c2ccccc2)s1,-1.8,-0.673,12.6,-1.8,1.4
Cc1cc(C(=O)NCCCn2ccnc2)sc1-c1ccccc1,0.8,1.22,1.6,0.434,1.1
CCn1c(CSc2nc3ccccc3s2)nnc1SCC(=O)c1ccc(Cl)cc1,-9.0,-0.987,42.6*,-4.25*,1.3
CC1CN(c2oc(COc3ccc(Cl)cc3Cl)nc2C#N)CC(C)O1 (stereo not given),-2.8,0.847,26.9,-4.71*,nt
Cn1c(=O)n(C/C=C/c2ccccc2)c(=O)c2c1nc1n2CCCN1c1ccc(F)cc1,1.8,-0.445,31.5*,-2.33,1.6
O=C1NNC(=O)C2C3C=CC(C4CC34)C12 (stereo not given),4.5,-0.369,-13.2,0.828,0.8
Cc1ccc(C2CCN(C(=O)Nc3ccccc3)C2)cc1 (stereo not given),6.7,-0.317,42.1*,-3.58,0.7
SMILES,PostGolgi yeast,DAT uptake mod,PostGolgi ctrl,Cav32 inh,PLAP activator
Cc1ccc(NC(=O)c2cc(-c3cccc(O)c3)on2)cc1C,-12.2,-0.162,20.9,0.525,0.8
O=C(CSCc1cccc(Cl)c1)NCc1ccc2c(c1)OCO2,-21.7,-0.394,0.0,-3.14,0.9
CCC(C)(C(=O)NC1CCCCC1)N(Cc1ccco1)C(=O)Cc1cccs1 (stereo not given),-11.5,-1.12,2.2,-4.68*,1.1
O=C(N/N=C/c1cccc(F)c1)c1cc(-c2ccco2)nc2ccccc12,-3.2,1.63,-2.1,0.72,1.1
N[C@@H](Cc1ccc(O)cc1)c1nnc([C@H](CC(=O)O)NC(=O)C2CCNCC2)o1,nt,-0.566,nt,0.873,nt
CN(C)c1cccc2c(S(=O)(=O)Nc3ccccn3)cccc12,-23.6,1.2,35.9*,-0.636,0.8
Cc1ccc(C(=O)C(OC(=O)CNC(=O)c2ccc(Cl)cc2)c2ccccc2)cc1 (stereo not given),0.0,0.33,-4.7,-7.12*,1.1
Cc1cccc(NC(=O)CCCN2C(=O)c3cccc4cccc(c34)C2=O)c1,1.1,-0.884,5.1,0.878,1
CCCCC(=O)NC(c1ccco1)c1c(O)ccc2ccccc12 (stereo not given),0.3,-0.503,-0.5,-5.51*,1.1
CCn1c(=O)c2c(nc3n2CCCN3CCc2ccccc2)n(C)c1=O,2.6,0.955,12.2,0.0794,1.2
O=C(NCc1ccc2c(c1)OCO2)C12CN(Cc3ccccc3)CC1C(c1cccc([N+](=O)[O-])c1)=NO2 (stereo not given),-6.8,-0.016,-3.4,-2.79,1.3
CCOC(=O)C1CCN(C(=O)CN(c2ccc3c(c2)OCCO3)S(C)(=O)=O)CC1,-8.8,nt,11.6,1.01,1
O=C(Nc1cccc2cccnc12)c1cccnc1,-1.5,1.37,13.3,0.31,0.9
CCCn1c(=O)c2ccccc2n2c(SCC(=O)NCc3cccs3)nnc12,-1.1,0.814,40.3*,0.539,0.7
CCN(CC)C(=O)CSc1nnc(-c2ccccn2)n1-c1ccc(C)c(C)c1,-6.0,0.88,5.5,1.63,1.4
ONC(=Nc1ccccc1)C(=Nc1ccccc1)NO,-8.5,-0.0878,3.4,0.907,1
O=C(c1c(F)cccc1F)N(Cc1ccccn1)C1CCCC1,-2.9,-0.114,-11.0,0.683,1.1
CCN(CC)c1ccc(/C=C(/C#N)c2nc3ccc(C)cc3[nH]2)c(OC(C)C)c1,-7.0,-0.269,17.4,-5.47*,0.7
CC1CCN(S(=O)(=O)c2ccc3[nH]c(=O)cc(C(=O)O)c3c2)CC1,-15.3,-1.78,31.1*,-1.75,0.9
CCO[C@H]1OC(C(=O)Nc2ccccc2)=C[C@@H](c2coc3ccccc3c2=O)[C@@H]1CCCO,nt,1.35,nt,-0.372,nt
Cc1ccc(-n2nc(C)cc2NC(=O)c2ccc(C)s2)cc1,-2.7,0.0406,-2.1,-0.0398,1.5
CCCCCC(=O)NC(NC(=S)Nc1ccc(S(N)(=O)=O)cc1)C(Cl)(Cl)Cl (stereo not given),-1.6,-3.65*,11.7,1.74,1.1
O=S(=O)(Nc1ccc2c3c(cccc13)CC2)c1ccc(F)cc1,-8.8,0.148,40.2*,nt,1.3
Cc1c(C(=O)COC(C)(C)C)[nH]c2ccccc12,-23.7,0.303,6.1,nt,1.1
Cc1ccc(S(=O)(=O)N(C)CC(=O)N2CCCc3ccccc32)cc1,-1.5,0.68,8.4,0.0234,1.1
C=CCOc1ccc2cccc(/C=N/NC(=O)c3cc4cc([N+](=O)[O-])ccc4s3)c2c1,-10.3,-0.0812,5.4,-1.31,1.1
